# The list is not random: actives were taken first. Their share in the collection is about 27%.
# CYP2C9 activ: increases human cytochrome P450 2C9 activity; P11712; recombinant CYP2C9, luciferin-H conversion, luminescence; active compounds read high; factor 1 = untreated enzyme, 0 = blocked; activation factor at 5 µM; hit rate 1.4% among 96,000; AID 1024;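 active = activation factor of 2 or more for CYP2C9 at a 5 µM dose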;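 also: 0 = sulfaphenazole-blocked wells and 1 = vehicle-only wells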
# CYP2C19 inhib: inhibitors of human CYP2C19 | CYP2C19 Supersomes, luciferin-H EGE luminescence, 30 min | hit rate 21% among 96,000 | P33261 | inhibition, % at 5 µM;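 active = CYP2C19 inhibition above a set limit at 5 µM in the primary screen, cut at about 50% in these data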;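 also: plate controls were negative control wells for no effect and 2.5 mM tranylcypromine positive control for full effect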
# Target sequence (P33261 whole entry, looked up): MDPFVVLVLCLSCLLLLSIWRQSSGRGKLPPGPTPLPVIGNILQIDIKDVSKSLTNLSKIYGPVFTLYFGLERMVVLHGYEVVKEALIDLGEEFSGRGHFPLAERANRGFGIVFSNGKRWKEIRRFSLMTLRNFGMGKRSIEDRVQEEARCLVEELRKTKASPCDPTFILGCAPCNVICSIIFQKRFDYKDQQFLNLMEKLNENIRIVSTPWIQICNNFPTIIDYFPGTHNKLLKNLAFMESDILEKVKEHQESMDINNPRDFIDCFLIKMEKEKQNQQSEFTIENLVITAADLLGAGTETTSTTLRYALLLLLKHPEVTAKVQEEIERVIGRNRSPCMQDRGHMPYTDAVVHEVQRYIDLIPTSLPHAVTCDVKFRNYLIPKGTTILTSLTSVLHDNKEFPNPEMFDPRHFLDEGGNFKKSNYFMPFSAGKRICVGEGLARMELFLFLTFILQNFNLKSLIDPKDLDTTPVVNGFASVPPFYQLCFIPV
# CYP2C19 activ: activators of human cytochrome P450 2C19; recombinant CYP2C19, luciferin-H EGE luminescence; active compounds read high; 0 = fully inhibited enzyme, 1 = untreated enzyme; activation factor at 5 µM; 96,000 tested, under 10 active;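 active = activation factor of at least 2 at 5 µM in the primary screen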;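 also: 0 = wells with 2.5 mM tranylcypromine and 1 = vehicle-only wells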
# CYP2C9 inhib: human CYP2C9 inhibition. P11712. CYP2C9 Supersomes, luciferin-H conversion, luminescence. inhibition, % at 5 µM. hit rate 20% among 96,000. AID 777;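 active = blocking of liver enzyme CYP2C9 beyond about 50% at 5 µM, limit read from the data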
# Cav3 T inh: blocks human Cav3.2 T-type calcium channel; hit rate 4% among 100,000; Cav3.2-expressing cells, Fluo-4 calcium fluorescence FDSS; active compounds read low; AID 449739; B-score at 10 µM;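 active = single-dose well whose peak fluorescence ratio is a statistical outlier from its plate by either plate-standardised score or position-corrected B-score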
# Active calls of the source: *; x = no result given.
SMILES,CYP2C9 activ,CYP2C19 inhib,CYP2C19 activ,CYP2C9 inhib,Cav3 T inh
CCOc1c(S(=O)(=O)N2CCCC2)ccc(Cl)c1Cl,1.5,93*,0.1,-49,-1.1
O=C(NC(=S)N(CCCCO)C1CCCCC1)c1sc2ccccc2c1Cl,0.5,36,0.6,54*,-1.7
CCn1cnc2sc(C(=O)N(Cc3ccc(N(C)C)cc3)Cc3ccco3)c(C)c2c1=O,0,88*,0.1,98*,-3.9
O=C(CSCCO)Nc1ccc(C2CCCCC2)cc1,1.1,10,0.9,-8,-0.64
O=C(CN1CCN(c2ncc(C(F)(F)F)cc2Cl)CC1)NCCNc1ncc(C(F)(F)F)cc1Cl,1,-2,1,0,0.25
CCCOc1ccc(Cn2cnc3ccccc32)cc1,0.1,65*,0.4,87*,0.057
O=C(NCc1nc2ccccc2[nH]1)C1=C[C@@H](c2csc3ccccc23)C[C@@H](OCCCCO)O1,x,x,x,x,-0.96
O=C(c1csc2ccccc12)N1CCN(c2ccccn2)CC1,1.2,40,0.6,-15,-0.3
COc1c2ccoc2nc2c(OC)c(O)ccc12,x,x,x,x,2.5
O=c1[nH]c(=O)n(C2CCCCCC2)c(O)c1C=NCc1ccc(F)cc1,1.1,0,1,-6,-6.7*
O=C(Nc1ccc(N2CCN(C(=O)c3ccco3)CC2)cc1)C(c1ccccc1)c1ccccc1,0.4,86*,0.1,61*,-1.6
COc1cccc(Nc2nc(-c3sc(N)nc3C)cs2)c1,0.3,59*,0.4,74*,1
COC(=O)c1cc2oc(C)cc2n1CC(=O)Nc1ccc(C)c(C)c1,0.6,37,0.6,40,-0.24
COc1cccc(-n2c(Cc3cc(=O)[nH]c(=O)[nH]3)nnc2SCC(=O)N2CCC(C)CC2)c1,1.1,1,1,-13,x
c1ccc(Oc2nc(Oc3ccccc3)nc(N3CCOCC3)n2)cc1,0.5,60*,0.4,49,x
Cc1nc(-c2cccc(S(=O)(=O)N3CCCC(C)C3)c2)cs1 (stereo not given),0.7,14,0.9,28,-2.7
CC1(C)CC(C(=O)Nc2nccs2)CCO1 (stereo not given),1,27,0.7,-3,x
CCOc1ccccc1NC(=O)C(=O)/C=C(\O)c1cc(OC)ccc1OC,1.2,24,0.8,-24,-9.6*
O=C(O)CCC(=O)c1c[nH]c2ccccc12,1.1,4,1,-7,0.021
O=C(CCCCCn1c(=S)[nH]c2cc3c(cc2c1=O)OCO3)N1CCN(Cc2ccccc2)CC1,0.3,46,0.5,70*,0.0091
CN1CCN(c2nc(-c3ccccc3)cc(C(F)(F)F)n2)CC1,1.1,50*,0.5,-10,-0.55
COc1ccccc1CNC(=O)C1CCN(S(=O)(=O)N2CCCCC2)CC1,2.2*,19,0.8,-116,0.9
O=C1NC2(CCCCC2)C(=O)N1c1ccccc1,0.9,22,0.8,10,0.91
NS(=O)(=O)c1ccc(CCNC2CC(=O)N(CCc3ccccc3)C2=O)cc1 (stereo not given),1.2,-12,1.1,-15,0.4
CCc1c(C#N)c(SCCC(=O)Nc2ccc(C)cc2)nc2c1C(=O)CC(C)(C)C2,0,96*,0,95*,-3
SMILES,CYP2C9 activ,CYP2C19 inhib,CYP2C19 activ,CYP2C9 inhib,Cav3 T inh
Cc1ccc(CN2CCN(c3ccccn3)CC2)s1,0.5,90*,0.1,50*,0.39
C=CCn1c(Cc2csc(N)n2)nnc1SCc1ccc(C(=O)OC)cc1,0.3,94*,0.1,73*,1.5
Cc1ccc(S(=O)(=O)c2cc(C#N)c(=O)[nH]c2N)cc1,0.8,-5,1,23,1.2
CCSc1nc2c(sc3ccccc32)c(=O)n1C(C)C,1.2,-12,1.1,-23,-2.9
CCC(C(=O)NC1CCCC1)N(C(=O)Cn1nnc(-c2cccs2)n1)c1cnc2ccccc2c1 (stereo not given),1,0,1,-3,-0.99
COc1ccc(CCNC(=O)C2CCN(S(=O)(=O)c3cc(OC)ccc3OC)CC2)cc1,1.5,34,0.7,-50,1.6
CCNc1nc(NC(C)C)nc(Oc2ccc(OCCOc3ccc(C)cc3)nn2)n1,0.7,40,0.6,28,-0.75
COC(C/C=C\C(=O)COCc1ccccc1)OC,x,x,x,x,1.4
CCc1nc(SCC(=O)NCCc2ccc(OC)c(OC)c2)c2c(=O)n(C)c(=O)n(C)c2n1,1,-3,1,-3,0.57
Cc1cc(NC(=O)c2ccc3c(c2)C(=O)N(C2CCCCC2)C3=O)no1,0.9,-6,1.1,6,-0.079
COc1ccc(N2CCN(C(c3cccs3)c3nnnn3C3CCCC3)CC2)cc1 (stereo not given),0.4,29,0.7,64*,-3.1

# Screens (PubChem)
